About 83,000 compounds went through this panel and 20% of them were active in at least one assay; those are over-represented in the sample as a whole.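 Cell lines were cultured in 96-well plates, exposed to a single compound concentration, and assessed for percent growth 48 hours later.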 A number with no mark means an inactive call. Active and inactive are the calls of the source. The calls were made as follows: active = growth percent below 10; inactive = the rest.
What was measured:
Assay in all cases: NCI-60 one-dose screen, 48 h (100 = growth as untreated, 0 = no growth, -100 = all killed)
Settings in all cases: 10 µM unless noted
[1] = tested on: HCT-15 colon
[2] = tested on: HT29 colon
[3] = tested on: SNB-75 CNS
[4] = tested on: SNB-19 CNS
[5] = tested on: U251 CNS
[6] = tested on: PC-3 prostate
[7] = tested on: SK-MEL-5 melanoma
[8] = tested on: UACC-62 melanoma
[9] = tested on: LOX IMVI melanoma
[10] = tested on: SK-MEL-28 melanoma
[11] = tested on: SK-MEL-2 melanoma
[12] = tested on: EKVX NSCLC
[13] = tested on: SN12C renal
[14] = tested on: UO-31 renal
[15] = tested on: TK-10 renal
[16] = tested on: ACHN renal
[17] = tested on: CAKI-1 renal
[18] = tested on: A498 renal
[19] = tested on: CCRF-CEM leukemia
[20] = tested on: MOLT-4 leukemia

SMILES	growth [1]	growth [2]	growth [3]	growth [4] [%]	growth [5]	growth [6] [%]	growth [7]	growth [8]	growth [9]	growth [10] [%]	growth [11]	growth [12] [%]	growth [13] [%]	growth [14]	growth [15] [%]	growth [16]	growth [17] [%]	growth [18]	growth [19]	growth [20]
Cc1ccc(C2=Nn3c(nnc3-c3ccccc3)SC2)cc1	23%	4.8% (active)	-4.24% (active)	31.4	25.5%	35.2	21.5%	41.4%	49%	76.2	-14.8% (active)	39.3	47.5	43.1%	48.3	52.1%	34.4	-12.4% (active)	23.6%	44.4%
N=c1c2cc(-c3ccccc3)oc2ncn1/N=C/c1ccc(Cl)cc1	56.8%	98.7%	88.7%	86.5	66.4%	82.2	91.2%	90.6%	63.3%	82.9	101%	84.7	62.6	94%	112	34.3%	97.7	99.7%	71.2%	88.2%
Nc1nc(N)c2c(n1)NC(c1ccc(Cl)cc1)CC(c1ccc(Nc3nc(NCCO)nc(N4CCOCC4)n3)cc1)=N2 (stereo not given)	53.7%	57.2%	72.5%	87.4	59.5%	64	67.4%	89.9%	61.2%	83.5	88.2%	89.8	82.1	84.4%	103	93.7%	97.2	90.6%	48.2%	45.5%
CCCCCc1ccc(S(=O)(=O)Nc2cccc(-c3csc(NCCN4CCN(C)CC4)n3)c2)cc1	-13.2% (active)	19.3%	92.8%	79.9	45.7%	65.7	-31.1% (active)	85.4%	-66.9% (active)	78	102%	84.2	90.6	73.4%	120	89.9%	83.1	85.4%	16.2%	11.7%
Cc1cc(C)n(C(=O)c2sc(=S)n(-c3ccccc3)c2N=Nc2c(N)n[nH]c2N)n1	108%	103%	109%	105	104%	98.7	103%	98.2%	101%	106	110%	102	105	84.8%	122	102%	98.9	92.8%	95.5%	105%
Cn1ccnc1C(=O)/C=C/c1ccc(CNC(=O)c2ccc(Cl)cc2)cc1	-14.5% (active)	-16.3% (active)	56%	11.1	7.03% (active)	19.9	32.6%	5.76% (active)	-89.2% (active)	45.2	91.7%	26.4	17.3	-11.3% (active)	21.3	2.81% (active)	35.9	21.1%	7.64% (active)	0.825% (active)
COc1ccc2[nH]cc(-c3csc4nc(-c5ccccc5)cn34)c2c1	11.3%	-8.92% (active)	-4.19% (active)	23.6	13.6%	19.4	47.2%	32.4%	-2.73% (active)	73.8	-5.6% (active)	35.8	40.2	33.2%	75.6	38.6%	26.3	-19.7% (active)	16.2%	19.7%
CN(Cc1ccccc1)S(=O)(=O)/N=C1\NC(=O)NC1=C(Cl)Cl	-69% (active)	48%	107%	68.6	18.8%	35.6	95.7%	62.2%	-84.5% (active)	11.2	87.8%	86.2	18.4	93.3%	44.1	-90.8% (active)	86.8	70.8%	-12.8% (active)	10.3%

From PubChem BioAssay (NCI)
